PubChem BioAssay (NCATS)
Inconclusive results are not listed. Calls of active or inactive are those of the source. The call rests on the fitted dose curve; in most records, active means well fitted curve in the direction sought with a large enough effect; inconclusive means small, poorly fitted or top-dose-only effect, or another doubt; inactive means no such curve, though single readings can be large; an effect the other way counts as inactive or inconclusive.

Key:
[1] = qHTS of pediatric cancer cell lines to identify multiple opportunities for drug repurposing: Primary screen for TC32 cells (AID 1347089); settings: TC32 Ewing sarcoma viability, CellTiter-Glo luminescence, 48 h; series mostly up to 45.8 µM; further: nearly all actives have a fitted effect of over 60% in size
Method in brief: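 Luminescent CellTiter-Glo read-out of metabolically active TC32 cells after 48 h compound exposure. Primary: MIPE 11-point, 0.78 nM–46 µM; NPC 8-point, 0.59 nM–46 µM. Confirmatory: 11-point dilutions.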

[2] = qHTS of pediatric cancer cell lines to identify multiple opportunities for drug repurposing: Primary screen for DAOY cells (AID 1347090); settings: DAOY medulloblastoma viability, CellTiter-Glo luminescence, 48 h; series mostly up to 46 µM; further: nearly all actives have a fitted effect of over 55% in size
Method in brief: (§1)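 Cell viability, CellTiter-Glo luminescence; 500-1,000 cells/well, 8- or 11-point titration, 48 h compound exposure at 37 degrees C, 5% CO2. Controls: DMSO neutral, bortezomib 2.3 µM final as positive.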

[3] = qHTS of pediatric cancer cell lines to identify multiple opportunities for drug repurposing: Primary screen for SJ-GBM2 cells (AID 1347091); settings: SJ-GBM2 viability, CellTiter-Glo luminescence, 48 h; series mostly up to 46 µM
Method in brief: as §1

[4] = qHTS of pediatric cancer cell lines to identify multiple opportunities for drug repurposing: Primary screen for A673 cells (AID 1347092); settings: A673 Ewing sarcoma viability, CellTiter-Glo ATP luminescence, 48 h; series mostly up to 46 µM; further: nearly all actives have a fitted effect of over 45% in size
Method in brief: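 A673 cells (500-1,000 cells/well in growth media) were pre-incubated 5 h at 37 degrees C, then exposed to compounds for 48 h. Viability was read as CellTiter-Glo luminescence; concentration-response curves came directly from the primary screen.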

[5] = qHTS of pediatric cancer cell lines to identify multiple opportunities for drug repurposing: Primary screen for SK-N-MC cells (AID 1347093); settings: SK-N-MC viability, CellTiter-Glo luminescence, 48 h; series mostly up to 46 µM
Method in brief: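 Metabolically active cells were quantified by ATP-dependent luminescence (CellTiter-Glo, 15 min at room temperature) following 48 h treatment. Cells had been plated at 500-1,000 per well and settled for 5 h beforehand.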

[6] = qHTS of pediatric cancer cell lines to identify multiple opportunities for drug repurposing: Primary screen for BT-37 cells (AID 1347094); settings: BT-37 viability, CellTiter-Glo luminescence, 48 h; series mostly up to 57.3 µM
Method in brief: (§2)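 Following a 5-hour attachment period, cells at 500-1,000/well received compounds and were cultured for 48 hours. CellTiter-Glo was added and luminescence read to estimate viable, metabolically active cells.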

[7] = qHTS of pediatric cancer cell lines to identify multiple opportunities for drug repurposing: Primary screen for NB-EBc1 cells (AID 1347095); settings: NB-EBc1 neuroblastoma viability, CellTiter-Glo luminescence, 48 h; series mostly up to 46 µM
Method in brief: as §2

[8] = qHTS of pediatric cancer cell lines to identify multiple opportunities for drug repurposing: Primary screen for SK-N-SH cells (AID 1347098); settings: SK-N-SH viability, CellTiter-Glo luminescence, 48 h; series mostly up to 57 µM; further: nearly all actives have a fitted effect of over 65% in size
Method in brief: (§3)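 Cells (500-1,000/well) rested 5 h, then received compounds for 48 h; metabolically active cells were measured by CellTiter-Glo luminescence. Final concentrations spanned up to 46 µM (MIPE, 11-point) or 0.59 nM-46 µM (NPC, 8-point) in primary screens, 11-point in follow-ups.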

[9] = qHTS of pediatric cancer cell lines to identify multiple opportunities for drug repurposing: Primary screen for NB1643 cells (AID 1347099); settings: NB1643 neuroblastoma viability, CellTiter-Glo luminescence, 48 h; series mostly up to 46 µM; further: nearly all actives have a fitted effect of over 50% in size
Method in brief: as §2

[10] = qHTS of pediatric cancer cell lines to identify multiple opportunities for drug repurposing: Primary screen for Rh18 cells (AID 1347102); settings: Rh18 rhabdomyosarcoma viability, CellTiter-Glo luminescence, 48 h; series mostly up to 46 µM; further: nearly all actives have a fitted effect of over 65% in size
Method in brief: as §3

[11] = qHTS of pediatric cancer cell lines to identify multiple opportunities for drug repurposing: Primary screen for OHS-50 cells (AID 1347103); settings: OHS-50 osteosarcoma viability, CellTiter-Glo luminescence, 48 h; series mostly up to 57.3 µM; further: nearly all actives have a fitted effect of over 40% in size
Method in brief: as §3

[12] = qHTS of pediatric cancer cell lines to identify multiple opportunities for drug repurposing: Primary screen for RD cells (AID 1347104); settings: RD rhabdomyosarcoma viability, CellTiter-Glo luminescence, 48 h; series mostly up to 46 µM; further: nearly all actives have a fitted effect of over 55% in size
Method in brief: as §2

[13] = qHTS of pediatric cancer cell lines to identify multiple opportunities for drug repurposing: Primary screen for MG 63 (6-TG R) cells (AID 1347105); settings: MG 63 (6-TG R) viability, CellTiter-Glo, 48 h; series mostly up to 46 µM; further: nearly all actives have a fitted effect of over 50% in size
Method in brief: as §2

[14] = qHTS of pediatric cancer cell lines to identify multiple opportunities for drug repurposing: Primary screen for U-2 OS cells (AID 1347096); settings: U-2 OS viability, CellTiter-Glo luminescence, 48 h; series mostly up to 46 µM; further: nearly all actives have a fitted effect of over 50% in size
Method in brief: as §3

[15] = qHTS of pediatric cancer cell lines to identify multiple opportunities for drug repurposing: Primary screen for LAN-5 cells (AID 1347100); settings: LAN-5 neuroblastoma viability, CellTiter-Glo luminescence, 48 h; series mostly up to 46 µM
Method in brief: as §3

[16] = qHTS of pediatric cancer cell lines to identify multiple opportunities for drug repurposing: Primary screen for control Hh wild type fibroblast cells (AID 1347106); settings: Hh wild-type fibroblast viability, CellTiter-Glo luminescence, 48 h; series mostly up to 46 µM; further: nearly all actives have a fitted effect of over 55% in size
Method in brief: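 Cells (500-1,000/well) in growth media were settled 5 h at 37 degrees C, then given compounds for 48 h. Viability was read as CellTiter-Glo luminescence. Primary runs used MIPE at 11 points (0.78 nM-46 µM) and NPC at 8 points (0.59 nM-46 µM); follow-ups used 11 points.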

[17] = qHTS of pediatric cancer cell lines to identify multiple opportunities for drug repurposing: Primary screen for Saos-2 cells (AID 1347097); settings: Saos-2 viability, CellTiter-Glo ATP luminescence, 48 h; series mostly up to 46 µM; further: nearly all actives have a fitted effect of over 40% in size
Method in brief: as §2

[18] = qHTS of pediatric cancer cell lines to identify multiple opportunities for drug repurposing: Primary screen for BT-12 cells (AID 1347101); settings: BT-12 viability, CellTiter-Glo luminescence, 48 h; series mostly up to 57.3 µM; further: nearly all actives have a fitted effect of over 25% in size
Method in brief: as §3

Measured: Potency
Potency means the concentration at half of the fitted maximal effect.

Cc1nc2cnc3ccc(C#Cc4cccnc4)cc3c2n1-c1ccc(C(C)(C)C#N)cc1
active: [1] 330 nM | [2] 0.118 µM | [3] 332 nM | [4] 9.3 nM | [5] 46.9 nM | [6] 217 nM | [7] 833 nM | [8] 0.0681 µM | [9] 3.32 µM | [10] 1.18 µM | [11] 0.0968 µM | [12] 83.3 nM | [13] 0.0743 µM

Nc1ccn([C@@H]2O[C@H](CO)[C@H](O)C2(F)F)c(=O)n1
inactive: [14] | [10] | [16]
active: [1] 117 nM | [2] 1.87 µM | [3] 235 nM | [4] 18.7 nM | [5] 1320 nM | [6] 30.6 nM | [7] 935 nM | [9] 0.469 µM | [15] 93.5 nM

CCn1nnc2c(N3CCOCC3)nc(-c3ccc(NC(=O)Nc4ccc(C(=O)N5CCN(C)CC5)cc4)cc3)nc21
active: [1] 29.4 nM | [2] 0.235 µM | [3] 46.9 nM | [4] 93.5 nM | [5] 5.9 nM | [6] 17.2 nM | [7] 743 nM | [17] 148 nM | [8] 8.57 µM | [9] 0.0743 µM | [15] 83.3 nM | [10] 0.0418 µM | [11] 0.0273 µM | [12] 26.4 nM | [13] 0.0469 µM

CNc1nccc(-c2cccnc2Oc2cc(C(=O)Nc3cccc(C(F)(F)F)c3)ccc2C)n1
inactive: [1]
active: [2] 14.8 µM | [3] 9350 nM | [4] 2960 nM | [5] 3720 nM | [7] 3320 nM | [14] 11.8 µM | [17] 16600 nM | [8] 9.61 µM | [9] 11.8 µM | [18] 19.3 µM | [10] 18.7 µM | [11] 15.3 µM | [12] 8330 nM | [13] 4.69 µM

Cc1cc(C(=O)N2CCN(c3cccc(Cl)c3)CC2)n(-c2ccccc2)n1
inactive: [10]
active: [1] 2940 nM | [2] 0.743 µM | [3] 118 nM | [4] 590 nM | [5] 118 nM | [6] 6110 nM | [7] 66.2 nM | [17] 118 nM | [15] 743 nM | [18] 6.85 µM | [11] 1.37 µM

Cn1c2cc(S(C)=O)sc2c2cnn(Cc3cccc(N)c3)c(=O)c21 (stereo unspecified)
inactive: [1] | [2] | [3] | [4] | [5] | [6] | [7] | [14] | [9] | [15] | [18] | [10] | [11] | [13] | [16]

COC(=O)Nc1nc2ccc(C(=O)c3ccc(F)cc3)cc2[nH]1
inactive: [1] | [14] | [10]
active: [2] 0.743 µM | [3] 526 nM | [7] 264 nM | [17] 526 nM | [15] 209 nM | [18] 1.72 µM | [11] 0.968 µM | [12] 743 nM | [13] 0.59 µM

COc1cccc2nc(-c3cccs3)nc(NN3C(=O)C=C(C)C3=O)c12
active: [1] 1860 nM | [2] 2.35 µM | [4] 2350 nM | [5] 14.8 nM | [6] 863 nM | [7] 332 nM | [14] 1.87 µM | [17] 743 nM | [8] 0.271 µM | [9] 0.743 µM | [15] 93.5 nM | [18] 2.73 µM | [10] 5.26 µM | [11] 1.72 µM | [13] 2.96 µM
inactive: [16]

CCN(CC)CCCCNc1ncc2cc(-c3cc(OC)cc(OC)c3)c(NC(=O)NC(C)(C)C)nc2n1
inactive: [1] | [2] | [9] | [13]
active: [3] 14800 nM | [6] 19300 nM | [8] 6.81 µM | [15] 18700 nM | [18] 24.3 µM | [10] 13.2 µM | [11] 24.3 µM | [12] 16600 nM

Cc1c(Cn2c(C)nc3c(C(=O)O)cc(N4CCOCC4)cc32)cccc1C(F)(F)F
active: [2] 7.43 µM | [5] 59 nM | [7] 14800 nM | [12] 1660 nM | [13] 2.96 µM
inactive: [1] | [3] | [6] | [14] | [15] | [18] | [10]

Cn1c(CNc2ccc(C(=N)N)cc2)nc2cc(C(=O)N(CCC(=O)O)c3ccccn3)ccc21
inactive: [1] | [2] | [3] | [6] | [7] | [14] | [17] | [15] | [18] | [10] | [11] | [12] | [13] | [16]

COc1cc2c(NC3CCN(C(C)C)CC3)nc(C3CCCCC3)nc2cc1OCCCN1CCCC1
active: [2] 18.7 µM | [3] 23500 nM | [6] 30600 nM | [17] 18700 nM | [8] 10.8 µM | [9] 20.9 µM | [15] 20900 nM | [18] 27.3 µM | [10] 23.5 µM | [13] 23.5 µM | [16] 20.9 µM
inactive: [1] | [14]
